# Results as given in PMC5540273 (PLoS ONE, 2017).
# Legend:
# Details in all cases: concentration: 1 μM, replicates: in singlicate; n = 1
# VPS34 = system: T1, VPS34
# T1 construct: gene PIK3C3
# VRK2 = system: VRK2
# WEE1 = system: WEE1
# WEE2 = system: WEE2
# WNK1 = system: WNK1
# WNK2 = system: WNK2
# WNK3 = system: WNK3
# WNK4 = system: WNK4
# YANK1 = system: T2, YANK1
# T2 construct: gene STK32A
# YANK2 = system: T3, YANK2
# T3 construct: gene STK32B
# 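Further: KINOMEscan kinase panel screen.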
Structure (SMILES),%Inh (VPS34) [%],%Inh (VRK2) [%],%Inh (WEE1) [%],%Inh (WEE2) [%],%Inh (WNK1) [%],%Inh (WNK2) [%],%Inh (WNK3) [%],%Inh (WNK4) [%],%Inh (YANK1) [%],%Inh (YANK2) [%]
CCc1ccnc(/C=C/c2n[nH]c3cc(Sc4ccccc4C(=O)NC)ccc23)c1,6,13,0,0,0,39,0,0,0,0
Fc1ccc(-c2nn3c(OCC(F)(F)F)cccc3c2-c2ccncc2)cc1 [GW514784],2,33,10,0,14,0,27,38,30,24
Cc1ccc(C(=O)NCC(N)=O)cc1-n1c(C)cc(OCc2ccc(F)cc2F)c(Br)c1=O,0,0,3,17,0,5,0,0,0,10
O=c1cc(N2CCOCC2)nc2n(Cc3cccc4ccccc34)ccn12 [GSK2333389],98,0,13,12,2,0,0,0,1,0
